Assay results from PubChem BioAssay AID527 (NMMLSC, 2006).
About 65 (0.3%) of roughly 24,000 compounds were called active.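 How the source made its calls: active means share of bacteria positive for the green fluorescent reporter and its mean brightness both inhibited by 50% or more; inactive means the rest, inconclusive results apart.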 The sample as a whole holds a higher share of actives than the screen did.

Experiment: S. aureus quorum sensing inhibitors, primary screen, RNAIII-GFP reporter, flow cytometry (AID 527);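 further: 0% = AIP-stimulated control and 100% = unstimulated bacteria without AIP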
Settings: S. aureus RN6390 RNAIII-GFP reporter, AIP-induced, flow cytometry 3 h, at 2 µM, stronger effect = higher value
[1] = measured here: inhibition of GFP MFI

SMILES | inhibition | inhibition [1] [%]
Cc1cccc(C)c1NC(=O)N1CC=C(n2c(=O)[nH]c3ccccc32)CC1 | 8.3% (inactive) | 17.1
CC1CCN(c2oc(-c3ccccc3F)nc2C#N)CC1 | 0.5% (inactive) | 3.2
CC(=O)Oc1cc2c(C(=O)NCCN3CCOCC3)c(C)oc2c2ccccc12 | -5.9% (inactive) | -9.9
Cc1ccccc1NC(=O)c1ccccc1 | -2.3% (inactive) | -11.3
O=C(CN1C(=O)CCS(=O)(=O)c2ccccc21)NCc1ccc(F)cc1 | -1.6% (inactive) | -8.2
CCOc1ccccc1-n1c(SCC(=O)NCc2ccco2)nnc1-c1ccncc1 | -4.3% (inactive) | -22.1
COc1ccc(NC(=O)CCNC(=O)Cn2ccc3ccccc3c2=O)c(OC)c1 | -1.1% (inactive) | -13.6
Cc1cccc(C2c3c(n(C)c(=O)n(C)c3=O)N=C3c4ccccc4C(=O)C32)c1 (centres undefined) | 1.5% (inactive) | 20.3
Cc1ccc(C)c(N2CCN(C(=O)CCc3nc4ccccc4[nH]3)CC2)c1 | 5.3% (inactive) | 36.1
Cc1nc(NC(=O)CCC(=O)O)sc1C(=O)N(C)C | -4.1% (inactive) | -15.4
CC(C)N1C(=O)C2C(C(=O)NC3CCCCC3)C3C=CC2(O3)C1C(=O)NC1CCCC1 (centres undefined) | -2.6% (inactive) | -16.1
Cc1c(NC(=O)C(C)OC(=O)c2cc3c4ccccc4n(C)c3s2)c(=O)n(-c2ccccc2)n1C (centres undefined) | 0.6% (inactive) | 3.3
Cc1ccc(NC(=O)CSc2nnc(-c3cnccn3)n2Cc2ccco2)cc1C | -0.7% (inactive) | -6.3
COC(=O)c1ccc(NC(=O)CSc2nnc(Cc3cccn3C)n2-c2ccc(F)cc2)cc1 | 0.7% (inactive) | 2.8
CCOC(=O)c1ccc(Nc2cc(C)nc3nc(C)nn23)cc1 | -5.5% (inactive) | -32.8
CC(C)(C)c1ccc(C(=O)NCCC(=O)NCc2ccco2)cc1 | -2.6% (inactive) | 1.1
CCOc1ccc(S(=O)(=O)n2ccnc2)c2ccccc12 | 3.6% (inactive) | 12.2
COc1ccc(C2OC(=O)CC2C(=O)NC(C)C)cc1 (centres undefined) | -1% (inactive) | -15.8
CSc1ccc(NC(=O)N2CC(C)OC(C)C2)cc1 (centres undefined) | 0% (inactive) | 1.1
COc1ccc(OC)c(C2N(c3ccccn3)C(=O)C3CCCN32)c1 (centres undefined) | -2.2% (inactive) | -7.1
CCOc1ccc(CNC(=O)C2CCC(=O)N2C2CCCC2)cc1OC (centres undefined) | 3.8% (inactive) | 11.6
CSC1=NCCN1C(=O)c1ccc(S(=O)(=O)N2CCOCC2)cc1 | -5.9% (inactive) | -16.9
COc1cccc(OCC(O)CN2CCN(CCO)CC2)c1 (centres undefined) | -2% (inactive) | -8.9
Cc1cccc(CC(=O)Nc2c3c(nn2-c2cccc(Cl)c2)CS(=O)C3)c1 (centres undefined) | 1.2% (inactive) | 3.3
O=C(CN1CCOCC1)N1CCCc2c1c(=O)oc1ccc(OCc3ccccc3)cc21 | 7.9% (inactive) | 27.4
Cc1ccc(S(=O)(=O)N2C3C=CC(C3)C2C(=O)O)cc1 (centres undefined) | -5.7% (inactive) | -28.5

SMILES | inhibition | inhibition [1] [%]
CCn1cc(C(=O)N2CC=C(c3ccccc3)CC2)c(=O)c2ccc(C)nc21 | 17.2% (inactive) | 30.6
COc1cccc(OC)c1OCCN1CCN(C(=O)c2ccco2)CC1 | -1% (inactive) | 4.2
CCC1=C(C(=O)OC)C(c2cc(OC)ccc2OC)C(C#N)=C(N)O1 (centres undefined) | -0.3% (inactive) | 1.1
Cn1c(=O)[nH]c(=O)c2c1nc(NCCCn1ccnc1)n2Cc1cccc(Br)c1 | -0.5% (inactive) | -1.6
O=C(NC1=NCCS1)[C@H](Cc1ccccc1)N1C(=O)c2ccccc2C1=O | -2% (inactive) | -7.9
O=C(Cn1nc(Cc2cccnc2)c2ccccc2c1=O)NCC1COc2ccccc2O1 (centres undefined) | 5.9% (inactive) | 12.1
C=CCSc1nnc(Cn2c(=O)sc3ccccc32)n1C | 24.2% (inactive) | 43.3
Cc1nc2ccc(S(=O)(=O)NCC(=O)NCCN3CCCCC3C)cc2s1 (centres undefined) | -2.2% (inactive) | -14.7
COc1ccc(C(=O)Nc2cccnc2)cc1C(=O)Nc1cccnc1 | 2.2% (inactive) | 2.6
CCN(c1ccc2c(c1)OCO2)S(=O)(=O)c1cc(Br)cc2c1N(C(=O)C1CC1)CC2 | -0.3% (inactive) | 5.6
CC(=O)c1cccc(S(=O)(=O)N2CCC(n3nnc4cc(F)ccc43)CC2)c1 | -1.4% (inactive) | -26.3
CC(=O)NC(Cc1ccc(F)cc1)C(=O)O (centres undefined) | -5.3% (inactive) | -7.6
COc1ccccc1N1CCN(c2nc3ccccc3n3nnnc23)CC1 | -2.2% (inactive) | -4.7
CCCCN=C(N)/C(C(=O)OCC)=C(\O)c1ccc(OC)cc1 | 0.5% (inactive) | 11.9
OCc1n[nH]c(CO)n1 | -8.3% (inactive) | -35.9
C=CCOc1ccc(/C=N/n2cncn2)cc1OC | 0.5% (inactive) | -15.3
CCOc1ccc(NCCC(=O)c2ccc3c(c2)OCO3)cc1 | -0.1% (inactive) | 10.4
CCN(Cc1nc2ccccc2c(=O)[nH]1)Cc1cc(=O)oc2cc(C)c(C)cc12 | 4.2% (inactive) | 13.1
O=C(O)c1cccc2c1C(=O)N(C1CCCCC1)C2 | 0% (inactive) | 21.1
CN(C)CCCn1c(N)c(C#N)c2nc(C#N)c(C#N)nc21 | -1% (inactive) | 1.8
O=C(O)C1C2C=CC(C2)C1C(=O)N1CCN(CCO)CC1 (centres undefined) | -0.3% (inactive) | -23.2
Cn1c(C(=O)NCCN2CCc3ccccc3C2)cc2c(=O)[nH]c3ccccc3c21 | -1.3% (inactive) | -0.4
CCOC(=O)c1cn(CC(=O)Nc2ccc(C(C)C)cc2)nn1 | 2.3% (inactive) | 13.3
COc1ccc(NC(=O)c2c(SC)nsc2SC)cc1 | 67.4% (active) | 74.3
CCc1ccc(N2CC(C(=O)NC3=NCCS3)CC2=O)cc1 (centres undefined) | -0.9% (inactive) | -2.9
CCOc1ccc(Cn2nnc(C(=O)Nc3ccc(OC)cc3OC)c2N)cc1 | -0.3% (inactive) | -4.3
